This is part of a sample that, as a whole, favours compounds with a hit. Of some 83,000 tested, about 20% had one in any assay.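 Negative percent growth values reflect cell death: -40 means 40% of the cells present at the start died, and -100 means all died.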 The source made the active and inactive calls. How the source made its calls: active means growth percent below 10; inactive means the rest.
system: RXF 393 renal; test: NCI-60 one-dose screen, 48 h (100 = growth as untreated, 0 = no growth, -100 = all killed); settings: 10 µM unless noted

SMILES | growth
Nc1ccc(S(=O)(=O)O)c2ccc(N=Nc3ccc(N=Nc4ccc(S(=O)(=O)O)cc4)c4ccccc34)c(O)c12 | 109% (inactive)
CSc1ccc(-c2n[nH]nc2-c2cc3ccccc3s2)cc1 | 75.5% (inactive)
COc1ccc(C(=O)COc2ccc(/C=C3\COc4ccc(OC)cc4C3=O)cc2)cc1 | 21.7% (inactive)
COc1cc(C=Nc2oc(-c3ccccc3)c(-c3ccccc3)c2C#N)cc(CN2CCCCC2)c1O | 104% (inactive)
O=C1CC[C@H](c2ccc(O)c3c2C(=O)[C@@H]2O[C@@H]2C3=O)c2cccc(O)c21 | 16.9% (inactive)
C#CC(F)(F)[C@]1(O)CC[C@H]2[C@@H]3CCC4=CC(=O)CCC4=C3[C@@H](c3ccc(C(C)=O)cc3)C[C@@]21C | 85.4% (inactive)
O=C(Cc1ccccc1Nc1c(Cl)cccc1Cl)NN1C(=O)/C(=C/c2ccc(Br)cc2)SC1=S | 111% (inactive)
Cc1nn(-c2cc(=O)[nH]c3ccccc23)c(N)c1C#N | 112% (inactive)
CCn1c(Cc2ccccc2Nc2c(Cl)cccc2Cl)nnc1SCC(=O)NN1C(=O)/C(=C/c2cc(OC)c(O)c(OC)c2)SC1=S | 12.9% (inactive)
Cc1cc(C)nc(SC2=C(Nc3cc(Cl)ccc3O)C(=O)N(Cc3ccccc3)C2=O)n1 | 58.7% [30 µM] (inactive)
CCN(CC)c1ccc(/C=N\NC(=O)/C=C/C=C/c2ccc3c(c2)OCO3)c(O)c1 | 72.6% (inactive)
N#Cc1cnn(-c2nc3c(Cl)cccc3s2)c1N | 92.7% (inactive)
COc1ccc(S(=O)(=O)N2CC3(COC3)C2)cc1NC(=O)c1[nH]c(C)c2c1CCCCC2=O | 76% (inactive)
Cn1cc(C(=O)c2nc(-c3c[nH]c4ccc(F)cc34)no2)c2cc(F)ccc21 | 108% (inactive)
O=C1C=C(OCC=C(Cl)Cl)C(=O)c2ccccc21 | 86.6% (inactive)
Cc1cc(C)nc(SC2=C(Nc3cccc(Cl)c3)C(=O)N(Cc3ccccc3)C2=O)n1 | 72.6% [30 µM] (inactive)
O=c1cc(CSc2nnc(-c3ccc(F)cc3)o2)c2ccc3ccccc3c2o1 | 107% (inactive)
CCCn1c(=O)[nH]c(N)c([C@H]2c3ccccc3Oc3[nH]c(=O)n(CCC)c(=O)c32)c1=O | 98.2% (inactive)

SMILES | growth
O=C(CCN1C(=O)/C(=C/c2ccc(Cl)cc2)SC1=S)NCCCN1CCOCC1 | 109% (inactive)
Cc1nc2ccccc2n1C(=O)C[C@@H]1NC(=S)NC1=O | 108% (inactive)
O=C(N=Nc1c(O)[nH]c2ccc(Br)cc12)c1cc(-c2ccccc2)on1 | 117% (inactive)
C=C(C)C(=O)Nc1ccc(NC(C)C)cc1 | 29.7% (inactive)
CC(O)CN1CC(O)=C(c2nc3ccccc3s2)C1=N (stereo not given) | 113% (inactive)
O=c1c2c3c(sc2nc(N/N=C/c2cn(-c4ccccc4)nc2-c2ccc(Cl)cc2)n1Cc1ccccc1)CCCC3 | 118% (inactive)
COc1cccc(-c2nn(C(C)(C)C)cc2-c2ccnc(NCCCNS(=O)(=O)c3ccc(C)cc3)c2)c1 | 109% (inactive)
CSc1nc(Nc2cccc(NC(=O)CCl)c2)c(C#N)c(-c2cccc([N+](=O)[O-])c2)n1 | 43.7% (inactive)
CSc1nc(Nc2cccc(NC(=O)/C(C#N)=C/c3c(Cl)cccc3Cl)c2)c(C#N)c(-c2cccc([N+](=O)[O-])c2)n1 | 68.3% (inactive)
COc1ccc(-c2nc3ccc(-c4nc5ccc(N6CCN(c7ccccc7)CC6)cc5[nH]4)cc3[nH]2)cc1OC | -37.1% (active)
COc1ccc(CCNc2nc3c(c(=O)n(Cc4ccc(Br)cc4)c(=O)n3C)n2C)cc1OC | 120% (inactive)
C=CCSSc1ncnc2c1ncn2C1OC(CO)C(O)C1O (stereo not given) | 34.6% (inactive)
Cc1ccc(NC(=O)C2CCC(CN3CCN(C)CC3)CC2)cc1Nc1nccc(-c2cccnc2)n1 (stereo not given) | 96% (inactive)
COc1cc(/C=C/c2cc(O)c3cc(C(C)=O)c(=O)oc3c2)cc2c1O[C@]1(C)CC[C@@H](O)C(C)(C)[C@H]1C2 | -58.5% (active)
C=CC(=O)Nc1cccc(Nc2nc(SC)nc(-c3cccc([N+](=O)[O-])c3)c2C#N)c1 | 18.5% (inactive)
N#C/C(=C\c1ccc(-c2cc(C(F)(F)F)ccc2Cl)o1)c1nc(-c2ccco2)cs1 | 112% (inactive)
COCCNc1ccc2c3c(cccc13)C(=O)N(CCN(C)C)C2=O | -23.7% (active)
